Laboratory results: the supplement of paper PMC12350171
Counter-ions that a name gives are not always drawn. Unmarked numbers belong to inactive results.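 How the source made its calls: active = normalised median growth AUC below 0.1 of DMSO control; inactive = AUC 0.1 or higher.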

system: S. enterica typhimurium tolC KO; experiment: growth AUC normalised to DMSO control (median) (fraction of control); higher = less growth inhibition, active = hit call of the paper; conditions: 20 µM
Procedure, shortened: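 Strains were passaged twice overnight without oxygen, then grown in mGAM in 96-well plates with each approved-drug library compound at 20 μM and 1% DMSO, starting at OD578 0.01. OD578 was read hourly for 24 h inside an anaerobic incubator. Curves were truncated at entry into stationary phase, and the trapezoidal-rule area under the curve was normalised to same-plate vehicle wells. The value is the median across three biological replicates.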
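Further: active when median AUC fell below 0.1.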

Structure (SMILES)	growth AUC normalised to DMSO control
c1ccc2c(c1)Nc1ccccc1S2 [Phenothiazine]	0.945
O=[N+]([O-])O[C@@H]1CO[C@H]2[C@@H]1OC[C@@H]2O [Isosorbide mononitrate]	0.99
CC[C@@]1([C@@H]2O[C@@H]([C@H]3O[C@@](O)(CO)[C@H](C)C[C@@H]3C)C[C@@H]2C)CC[C@H]([C@]2(C)CC[C@]3(C[C@H](O)[C@@H](C)[C@@H]([C@@H](C)[C@@H](OC)[C@H](C)C(=O)O)O3)O2)O1 [Monensin sodium salt]	0.856
C[C@]12C=CC(=O)C=C1CC[C@@H]1[C@@H]2CC[C@@]2(C)[C@H]1CC[C@]2(C)O [Methandrostenolone]	0.982
C=C[C@H]1CN2CC[C@H]1C[C@H]2[C@H](OC(=O)OCC)c1ccnc2ccc(OC)cc12 [Quinine ethyl carbonate]	0.969
COc1ccc2c(c1)[C@]13CCCC[C@@H]1[C@H](C2)N(C)CC3 [Dextromethorphan hydrobromide monohydrate]	0.985
Oc1ccc(Cl)cc1Cc1cc(Cl)ccc1O [Dichlorophen]	0.00799 (active)
CC(C)=CC1C(C(=O)OCc2cccc(Oc3ccccc3)c2)C1(C)C (centres undefined) [Phenothrin]	1.01
CC(C)C[C@H](CN)CC(=O)O [Pregabalin]	0.989
CC(C)(C)NCC(O)c1ccccc1Cl (centres undefined) [Tulobuterol Hydrochloride]	0.989
CCN(CC)CCOC(=O)C(O)(c1ccccc1)c1ccccc1 [Benactyzine hydrochloride]	1
C[C@]12CC[C@@H]3c4ccc(OC(=O)N(CCCl)CCCl)cc4CC[C@H]3[C@@H]1CC[C@@H]2O [Estramustine]	0.968
O=C(O[C@H]1C[N+]2(CCCOc3ccccc3)CCC1CC2)C(O)(c1cccs1)c1cccs1 [Aclidinium bromide]	1
COc1ccc(Cc2nccc3cc(OC)c(OC)cc23)cc1OC [Papaverine hydrochloride]	0.976
Nc1ccncc1 [Dalfampridine]	0.995
CN[C@@H]1C[C@@H](c2ccc(Cl)c(Cl)c2)c2ccccc21 [Indatraline hydrochloride]	0.95
NC(=O)CN1CC(O)CC1=O (centres undefined) [Oxiracetam]	0.955
CN1C(=O)COc2c(C(=O)NC3CN4CCC3CC4)cc(Cl)cc21 (centres undefined) [Azasetron hydrochloride]	1.01
C[C@]12CC[C@H](O)CC1=CC[C@@H]1[C@@H]2CC[C@]2(C)C(=O)CC[C@@H]12 [Prasterone]	0.942
CC(C)C[C@H]1C(=O)N2CCC[C@H]2[C@]2(O)O[C@](NC(=O)[C@@H]3C=C4c5cccc6[nH]c(Br)c(c56)C[C@H]4N(C)C3)(C(C)C)C(=O)N12 [Bromocryptine mesylate]	0.994

Structure (SMILES)	growth AUC normalised to DMSO control
C=CCN1CC[C@]23c4c5ccc(O)c4O[C@H]2C(=O)CC[C@@]3(O)[C@H]1C5 [Naloxone hydrochloride]	1
C=CC[C@]1(O)CC[C@H]2[C@@H]3CCC4=CCCC[C@@H]4[C@H]3CC[C@@]21C [Allylestrenol]	1.01
C=C1C[C@@H]2[C@H](CC[C@]3(C)C(=O)CC[C@@H]23)[C@@]2(C)C=CC(=O)C=C12 [Exemestane]	0.935
C[C@]12C/C(=C/O)C(=O)C[C@@H]1CC[C@@H]1[C@@H]2CC[C@@]2(C)[C@H]1CC[C@]2(C)O [Oxymetholone]	0.956
CCC(=O)O[C@H]1CC[C@H]2[C@@H]3CCC4=CC(=O)CC[C@]4(C)[C@H]3CC[C@]12C [Testosterone propionate]	0.911
CC(N)C(O)c1ccccc1 (centres undefined) [Phenylpropanolamine hydrochloride]	1.01
Cc1cccc(C)c1NC(=O)CN1CCCC1=O [Nefiracetam]	1
C[C@]12COC(=O)C[C@@H]1CC[C@@H]1[C@@H]2CC[C@@]2(C)[C@H]1CC[C@]2(C)O [Oxandrolone]	0.991
CCC1(C2=NCCN2)Cc2ccccc2O1 (centres undefined) [Efaroxan hydrochloride]	0.999
CCC(COC(=O)c1cc(OC)c(OC)c(OC)c1)(c1ccccc1)N(C)C (centres undefined) [Trimebutine]	0.936
COC[C@@H](NC(C)=O)C(=O)NCc1ccccc1 [Lacosamide]	1
CCCCCC[C@H]1C(=O)O[C@H](C)[C@H](NC(=O)c2cccc(NC=O)c2O)C(=O)O[C@@H](C)[C@@H]1OC(=O)CC(C)C [Antimycin A]	1.01
C[C@]12CCC(=O)C=C1CC[C@@H]1[C@@H]2C(=O)C[C@]2(C)C(=O)CC[C@@H]12 [Adrenosterone]	0.992
N#Cc1nn(-c2c(Cl)cc(C(F)(F)F)cc2Cl)c(N)c1[S+]([O-])C(F)(F)F (centres undefined) [Fipronil]	0.903
NC(=O)OCCCc1ccccc1 [Phenprobamate]	0.991
CC[C@@H](C(=O)[C@@H](C)[C@@H](O)[C@H](C)[C@@H]1O[C@@H]([C@@H](CC)C(=O)O)CC[C@@H]1C)[C@H]1O[C@]2(C=C[C@@H](O)[C@]3(CC[C@@](C)([C@H]4CC[C@](O)(CC)[C@H](C)O4)O3)O2)[C@H](C)C[C@@H]1C [Salinomycin sodium]	0.781
CCN(C)C(=O)Oc1cccc([C@H](C)N(C)C)c1 [Rivastigmine]	1.02
Nc1nc(N)nc(NC2CC2)n1 [Cyromazine]	0.988
C#C[C@]1(O)C=C[C@H]2[C@@H]3CCC4=CC(=O)CC[C@@H]4[C@H]3CC[C@@]21CC [Gestodene]	0.995
